This is one part of a sample in which hits are shown more often than they occur.
ALOX12 inh: ALOX12 (human) lipoxygenase inhibition. P18054. purified 12hLO, xylenol orange hydroperoxide absorbance. Potency, µM (highest dose often 108 µM), for inactives: at the highest dose activity change, negative = inhibition, most hits filed as inhibitors. hit rate 1.1% among 580,000. AID 1671190; further: potency means the concentration at half of the fitted maximal effect
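Hydroperoxide product was detected by ferrous iron/xylenol orange as the 573 to 405 nm absorbance ratio. Arachidonic acid at 40 uM (final) was turned over for 30 min at room temperature by 150 nM human 12hLO, pH 7.0 Hepes buffer, after 15 min compound preincubation.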
IL1B secr inh: blocks inflammasome-driven IL-1 beta release; THP-1 LPS/ATP IL-1B secretion, AlphaLISA, 16 h; stronger effect = lower value; AID 743279; hit rate 4.7% among 360,000; activity change, % at 57.5 µM; in the data active means activity change below about -50%; inconclusive means mostly about -30% to -49%
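THP-1 cells pretreated 1 hr with compounds (up to 57.5 uM final), then stimulated with LPS (250 ng/mL final) plus ATP (1.25 mM final); secreted IL-1B measured by AlphaLISA after 16 hr, decreased signal indicating inhibition.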
HT1080NT lethal: kills 2HG-producing HT-1080-NT fibrosarcoma cells | HT-1080-NT fibrosarcoma viability, CellTiter-Glo ATP luminescence, 48 h | Potency, µM (series often up to 46.1 µM), without a hit: top-dose activity, negative = less viability, most hits filed as cytotoxic | hit rate 1.6% among 360,000 | AID 686970;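 further: NT is the 2HG producing partner of a matched IDH1 knockdown line; potency means the concentration at half of the fitted maximal effect; 0% = DMSO-treated cells and -100% = media-only wells without cells; nearly all actives have a fitted effect of over 55% in size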
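HT-1080-NT fibrosarcoma cells (2HG-overproducing), 750 cells/well in RPMI with 5% FBS, dosed after 2 h and incubated 48 h at 37C. CellTiter-Glo luminescence normalized to DMSO and no-cell wells; concentration-response curves fitted and classed.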
DT40 TDP1 CPT: DT40-hTDP1 cell growth loss with CPT. chicken DT40 Tdp1-/-;hTDP1 cells + 20 nM CPT, ATP luminescence, 48 h. Potency, µM (titrated, usually from 46.2 µM), for inactives: at the top dose activity change, negative = growth inhibition, most hits filed as inhibitors. hit rate 12% among 420,000. AID 686979; further: potency means the concentration at half of the fitted maximal effect; nearly all actives have a fitted effect of over 55% in size
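Chicken DT40 Tdp1-/- cells complemented with human TDP1, 400 cells/well, exposed to compounds plus 20 nM camptothecin for at least 48 h at 37 C; viability read as ATP content by CellTiter-Glo luminescence.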
DT40 TDP1 no CPT: qHTS for Inhibitors of human tyrosyl-DNA phosphodiesterase 1 (TDP1): qHTS in cells in absence of CPT; Potency, µM (series often up to 46.2 µM), without a hit: at the highest dose activity change, negative = growth inhibition, most hits filed as inhibitors; hit rate 15% among 420,000; DT40 Tdp1-/- hTDP1 cells, no CPT, ATP luminescence, 48 h; further: potency means the concentration at half of the fitted maximal effect; nearly all actives have a fitted effect of over 55% in size
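A cellular qHTS used chicken DT40 cells lacking endogenous Tdp1 but carrying stably transfected human TDP1. Compounds were applied without camptothecin, and cell growth kinetics were judged by ATP-dependent luminescence after ≥48 hr.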
HT1080 IDH1KD tx: toxicity to HT-1080 IDH1 knockdown cells (counter line); HT-1080 IDH1 knockdown viability, ATP luminescence, 48 h; Potency, µM (doses to about 46.1 µM), without a hit: at the highest dose activity, negative = toxicity, most hits filed as cytotoxic; hit rate 2% among 360,000; AID 686971;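 further: potency means the concentration at half of the fitted maximal effect; 0% = DMSO wells and -100% = cell-free medium wells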
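Assay cells: HT-1080 with IDH1 knockdown, 750 per well, RPMI/5% FBS. Exposure: 48 h at 37 °C following 2 h pre-incubation. Read: CellTiter-Glo luminescence; fitted concentration-response, curve class assigned.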
The depositor's hits bear a star; ? = inconclusive; / = no result shown; [ ] = dose if it differs, or a comment. Unless noted, the call rests on the fitted dose curve; in most records, active means well fitted curve in the direction sought with a large enough effect; inconclusive means small, poorly fitted or top-dose-only effect, or another doubt; inactive means no such curve, though single readings can be large; an effect the other way counts as inactive or inconclusive. Unless noted, on the % scale 0 is the no-effect control and ±100 the full control effect.

SMILES	ALOX12 inh	IL1B secr inh	HT1080NT lethal	DT40 TDP1 CPT	DT40 TDP1 no CPT	HT1080 IDH1KD tx
Cc1ccc(OCCCn2c(CO)nc3ccccc32)cc1	3%	-6	-1%	?	?	-10%
O=C(CCCc1ccccc1)Nc1ccnn1C1CCN(C(=O)CCN2CCCC2=O)CC1	91%	/	/	/	/	/
COc1ccc(NC(=O)CSc2nc(-c3ccco3)cc(C(F)(F)F)n2)cc1	-20%	/	/	?	8.2µM*	/
CCCSc1nnc2nc3c(nn12)c1ccccc1n3C	-15%	-21	2%	?	?	-2%
COc1ccccc1C(=O)NCCc1csc(-c2ccc(C(F)(F)F)cc2)n1	-24%	/	/	?	?	/
CNc1ccc(-c2cccc(CO)c2)cn1	-3%	-5	19%	?	-14%	9%
COc1cccc(CC(=O)N2CCC3(CC2)CN(C2CCC2)CC3CO)c1 (stereo not drawn)	34%	/	/	/	/	/
O=C(Cn1ccn2nc(-c3ccc(F)cc3)c(CO)c2c1=O)NCc1ccccc1Cl	-15%	/	/	/	/	/
CNC(=O)c1cc(C(=O)c2ccc(F)cc2Cl)c[nH]1	9%	5	0%	1%	-24%	-6%
CC(C)C1C(=O)N(Cc2cn(CCC3OCCCO3)nn2)CCS(=O)(=O)N1Cc1ccc(-c2ccc(Cl)cc2)cc1 (stereo not drawn)	2%	40	6%	?	23µM*	8%
CCOc1ccc(S(=O)(=O)N2CCC(c3ccncc3)CC2)cc1	-26%	/	/	12µM*	?	/
CC(NCC(=O)Nc1cc(S(=O)(=O)N2CCCCCC2)ccc1Cl)c1ccccc1 (stereo not drawn)	-19%	-10	?	18µM*	13µM*	-24%
O=C(O)c1cc(-c2ccco2)nc2cc3ccccc3cc12	20µM*	10	0%	7%	-7%	0%
Cc1ccc(CN2COc3ccc4c(C)cc(=O)oc4c3C2)cc1	3%	/	/	/	/	/
CC(C)OC(=O)c1cccc(C(=O)OCc2ccco2)n1	?	-74*	-2%	?	21µM*	24%
CC(NS(=O)(=O)c1cc(F)ccc1F)C(=O)N1CCCC1 (stereo not drawn)	-7%	/	/	/	/	/
COc1cccc(C(NC(C)=O)c2ccc3cccnc3c2O)c1 (stereo not drawn)	19%	203	-9%	0.73µM*	0.92µM*	?
CCn1c(/C=C/c2cc[n+](C)cc2)nc2ccccc21	11µM*	-13	6%	-16%	-4%	8%
CC1CCCCN1S(=O)(=O)c1ccc(C(=O)Nc2nnc(-c3ccncc3)o2)cc1 (stereo not drawn)	-3%	10	?	?	?	?
CCCCn1c(SCC(=O)N2CCCc3ccccc32)nc2c1c(=O)n(C)c(=O)n2C	16%	22	5%	18µM*	22µM*	7%
C=CC[N+](CC)(CC)CC#Cc1ccc(C)cc1	-1%	/	/	/	/	/
CC(C)N(C(=O)CSc1cn(CC(=O)N2CCCCCC2)c2ccccc12)C(C)C	-22%	/	/	?	18µM*	/
Cc1cn([C@H]2C[C@H](O)[C@@H](/C=C/C(=O)NCCC(c3ccccc3)c3ccccc3)O2)c(=O)[nH]c1=O	-3%	0	7%	-2%	12%	4%
O=C(CSc1ccc(Cl)cc1)Nc1ccc(N2CCN(C(=O)c3ccco3)CC2)cc1	1%	-68*	?	?	23µM*	?
CCC(C)(C)C1CCc2c(sc(N)c2C(N)=O)C1 (stereo not drawn)	?	-15	-3%	21µM*	21µM*	-10%

Screens: PubChem, National Center for Advancing Translational Sciences (NCATS)
